Test results from PubChem BioAssay AID2384 (Southern Research Specialized Biocontainment Screening …, 2010).
Hit rate of the full screen: of about 2,300 compounds, about 1,100 (48%) were called active. No rule for the calls is given here. The set was probably picked from earlier hits. This is one part of the list. Results with a measured potency or affinity are listed apart.

Assay: inhibitors in S. typhi counter-screen strain, dose response, counter-screen for PhoP regulon inhibitor project, fluorescence, 4 h (AID 2384)
Conditions: S. typhi GFP reporter counter-screen; series mostly up to 150 µM; inhibition: at the top concentration

SMILES	inhibition
O=C1c2ccccc2NC(c2cccc([N+](=O)[O-])c2)N1CCc1ccccc1 (centres undefined)	24% (inactive)
CN1C(=O)/C(=C2/C=Cc3ccccc3N2CCCS(=O)(=O)O)SC1=S	37.2% (inactive)
CCOC(=O)c1nc(C)n(-c2cc(Cl)ccc2Cl)n1	6.17% (inactive)
COc1ccccc1C1CN(c2ccc(F)cc2F)N=C1c1cccs1 (centres undefined)	-4.35% (inactive)
Cc1n[nH]c(=O)nc1NCCc1ccccc1	3.25% (inactive)
Cc1cccc(OCCSc2nnc(-c3ccoc3C)n2C)c1	17.9% (inactive)
CC(C)CC(=O)N1CCN(C(=O)CCC2CCCC2)CC1	10.6% (inactive)
Cc1cccc(NC(=O)C2CCCN2S(=O)(=O)c2ccc3c(c2)n(C)c(=O)c(=O)n3C)c1 (centres undefined)	30.3% (inactive)
O=C(CCN1CCOCC1)Nc1ccccc1	12.2% (inactive)
O=C(Nc1ccc(Cl)cc1)N1CCCN(Cc2ccccc2F)C1	22.7% (inactive)
Cc1cc(=O)oc2ccc(OCC(=O)N3CCC(C)CC3)cc12	9.4% (inactive)
O=C(COc1ccc(Cl)cc1)N1CCN(C2CCCC2)CC1	20.5% (inactive)
O=C(O)COc1ccc(F)cc1Br	-9.25% (inactive)
O=C(/C=C/c1ccc(Cl)cc1Cl)NCc1ccncc1	21.3% (inactive)
CCCSc1nc2cc(OC)c(OC)cc2c(=N)n1CCCN1CCOCC1	13.2% (inactive)
COc1ccccc1Nc1nc(Cl)c(C=O)s1	28.1% (inactive)
CC(C)(C)c1nc(SCC(=O)NCc2ccco2)c2ccccc2n1	-21.9% (inactive)
CC(C)(C)c1ccc(NC(=O)NCc2ccco2)cc1	-4.75% (inactive)
COc1ccccc1-n1nc(C(=O)NCc2ccco2)c2ccccc2c1=O	-0.37% (inactive)
CCOC(=O)c1cc(-c2ccncc2)nc2c1c(C)nn2-c1ccccn1	-11.7% (inactive)
COc1cc(C(c2nnnn2C2CCCC2)N2CCN(C)CC2)cc(OC)c1OC (centres undefined)	-10.6% (inactive)
COc1ccc(N=CC2=C(Nc3ccc(OC)cc3)c3c(C)nn(-c4ccccn4)c3CC2)cc1	19.6% (inactive)

SMILES	inhibition
Cc1cc(C)nc(SCC(=O)Nc2sc3c(c2C#N)CCC(C)C3)n1 (centres undefined)	20.4% (inactive)
O=C(CSc1nc2c(c(=O)n1-c1ccc(F)cc1)SCC2)NCc1ccco1	-2.97% (inactive)
O=C(CSc1ncc(-c2ccc(F)cc2)[nH]1)NCc1ccco1	-28.9% (inactive)
Oc1ccccc1N=Cc1c(O)ccc2oc3c(c12)CCCC3	7.25% (inactive)
CCCCOc1ccc(C2=NNC(=O)CC2)cc1	23.2% (inactive)
Cc1ccc(C(=O)Nc2ccc3c(c2)ncn3C)cc1	18.6% (inactive)
Cc1c(C(=O)Nc2ccncc2)sc2nc(-c3ccc(F)cc3)cn12	-1.91% (inactive)
Cc1cc(C)c([C@@H]2C[C@H]3CN(C4CCCC4)C(=O)[C@]34CCCN24)c(-n2cccn2)c1	2.81% (inactive)
O=C(Oc1ccc[nH]c1=O)c1cc([N+](=O)[O-])cc([N+](=O)[O-])c1	37% (inactive)
Cc1ccc(C)c2[nH]c(=O)c(CN(Cc3cccnc3)C(=S)NCc3ccco3)cc12	-7.36% (inactive)
C#CCOCCOCCOCCNc1nc(N2CCN(C(=O)CCCCCCCCCCNC(=O)[C@H](CCCCN)n3cc(C[C@@H](C)CC)nn3)CC2)nc(N2CCN(C(=O)CCCCCCCCCCNC(=O)[C@@H]([C@H](C)O)n3cc(C)nn3)CC2)n1	9.45% (inactive)
C#CCOCCOCCOCCNc1nc(N2CCN(C(=O)CCCCCCCCCCNC(=O)Cn3cc(C[C@@H](C)O)nn3)CC2)nc(N2CCN(C(=O)CCCCCCCCCCNC(=O)[C@H](CCCN=C(N)N)n3cc(C[C@@H](C)CC)nn3)CC2)n1	7.83% (inactive)
C#CCOCCOCCOCCNc1nc(N2CCN(C(=O)CCCCCCCCCCNC(=O)[C@H](CO)n3cc(CCCSC)nn3)CC2)nc(N2CCN(C(=O)CCCCCCCCCCNC(=O)[C@H](CCCN=C(N)N)n3cc(C[C@@H](C)CC)nn3)CC2)n1	-11.9% (inactive)
CCN(CC)CCCNC(=O)c1c(O)c2c([nH]c1=O)CCCC2	1.16% (inactive)
COc1cc(C(=O)Nc2ccc3c(c2)OCCO3)ccc1OC(C)C	2.98% (inactive)
Cc1ccc(S(=O)(=O)N2CCOCC2)cc1NC(=O)CSc1nc(N)cc(=O)[nH]1	-11% (inactive)
C[C@@H](CO)NC(=O)c1ccc2c3n(nc2c1)-c1ccc(Cl)cc1CO3	-3.51% (inactive)
Cc1nc2nc(COc3ccccc3)nn2c(C)c1Cl	14.8% (inactive)
CC(C)C(=O)Nc1ccccc1-c1nc2ccccc2[nH]c1=O	4.85% (inactive)
O=C(/C=C/c1ccccc1)OCc1cnc(Cl)s1	-16.4% (inactive)
CCc1nnc(NS(=O)(=O)c2ccc(NC(=S)NC(=O)/C=C/c3ccc(C(C)C)cc3)cc2)s1	39.2% (inactive)
O=C(/C=C/c1ccccc1)NC(=S)N1CCSCC1	-4.32% (inactive)

SMILES	inhibition
COc1ccccc1-n1c(SCC(=O)O)nnc1-c1ccc(S(=O)(=O)N2CCCCC2)cc1	16.1% (inactive)
O=C(CCSCc1ccccc1F)NCc1cccs1	6.35% (inactive)
Nc1cc(N2CCOCC2)c(Cl)cc1[N+](=O)[O-]	-13% (inactive)
O=C(NC1CC1)C1CCN(C2CCN(C(=O)Cc3ccc(F)cc3)CC2)CC1	-14.2% (inactive)
COc1ccc(-c2noc(CCC(=O)Nc3cccc(C)c3)n2)cc1	13.1% (inactive)
COC(=O)c1ccc(NC(=S)NNC(=O)c2ccccc2)cc1	20.3% (inactive)
COc1cc(C(=O)NC(=S)Nc2cccc3nc(C)ccc23)cc(OC)c1OC	36.5% (inactive)
CCCC(=O)N1CCN(c2ccc(NC(=S)NC(=O)c3cccc(C)c3)cc2)CC1	-4.38% (inactive)
O=C(NNC(=O)c1cccs1)c1ccc2ccccc2c1	27.6% (inactive)
Cc1ccc(NC(=O)C(=O)NNC(=O)c2cccs2)cc1	26.1% [at 2.34 µM] (inactive)
CC1(C)CC(=O)C(C(=O)/C=C/NCCc2ccccc2)C(=O)C1	20.5% (inactive)
Cc1ccc(-c2cc(N)nc(-c3ccccc3)c2)cc1	33% (inactive)
O=C(O)c1ccc(NC2=C(Cl)C(=O)c3ccccc3C2=O)cc1	-19.2% (inactive)
O=C1C(SCCO)=C(SCCO)C(=O)c2ccccc21	24.9% (inactive)
CC(C)C(NS(=O)(=O)c1cccc2nsnc12)C(=O)N1CCn2c1nc1ccccc12 (centres undefined)	20.8% (inactive)
COc1cccc(N2CCN(C(=S)NCc3ccco3)CC2)c1	-37.1% (inactive)
COc1ccc(Nc2nc(-c3ccccc3)nc3ccccc23)cc1S(=O)(=O)N1CCOCC1	-6.61% (inactive)
C=CCn1c(O)c(N=NC(=O)c2cccnc2)c2cc(Br)ccc21	-3.27% (inactive)
COc1cccc(C(=O)CC(=O)C(=O)Nc2cc(OC)c(OC)c(OC)c2)c1	11.7% (inactive)
Cc1cc(C)cc(N(C(=O)CNC(=O)c2cccs2)C(C(=O)NC2CCCC2)c2cccnc2)c1 (centres undefined)	16.6% (inactive)
